Several values for one entry are separate records, joined by “and”; a condition that tells them apart may be missing. Equal values may be shown once. About 2,000 (36%) of roughly 5,500 compounds were called active. Inconclusive results (about 18%) are left out. No stated cut-off is given here; in the data, active means normalized growth mostly below about 0.91 (no sharp cut-off); inconclusive means no clear call, values can overlap the other calls; inactive means mostly above about 0.92. The list shows a part of the results.
Test: chemical genetic growth profiling, strain panel (AID 1159580);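 further: tested at 20 µM; growth read once vehicle control cultures reached saturation at 30 °C; 1 = growth at the plate median or of vehicle wells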
Settings: S. cerevisiae deletion strains, growth OD

Measured: normalized growth

CN(C)c1ccc(C(=C2C=CC(=[N+](C)C)C=C2)c2ccc(N(C)C)cc2)cc1
0.364 (active) and 1.08 (inactive): locus YHR030C, strain SLT2, stronger effect = lower value
inactive: locus YDR195W, strain ref2 1.06
0.406 (active) and 1.08 (inactive): locus YJL095W, strain BCK1, stronger effect = lower value
active: locus YAL013W, strain DEP1, stronger effect = lower value 0.362 | locus YAL021C, strain ccr4, stronger effect = lower value 0.479 | locus YAL026C, strain drs2, stronger effect = lower value 0.563 | locus YAL030W, strain snc1, stronger effect = lower value 0.453 | locus YBL061C, strain skt5, stronger effect = lower value 0.535 | locus YBR009C, strain hhf1, stronger effect = lower value 0.486 | locus YBR021W, strain FUR4, stronger effect = lower value 0.603 | locus YBR023C, strain chs3, stronger effect = lower value 0.506 | locus YBR171W, strain sec66, stronger effect = lower value 0.717 | locus YBR229C, strain ROT2, stronger effect = lower value 0.353 | locus YBR231C, strain swc5, stronger effect = lower value 0.551 | locus YBR279W, strain paf1, stronger effect = lower value 0.463 | locus YCL011C, strain gbp2, stronger effect = lower value 0.524 | locus YCL016C, strain dcc1, stronger effect = lower value 0.473 | locus YCL029C, strain bik1, stronger effect = lower value 0.507 | locus YCL069W, strain vba3, stronger effect = lower value 0.57 | locus YCR088W, strain abp1, stronger effect = lower value 0.563 | locus YDL005C, strain med2, stronger effect = lower value 0.67 | locus YDL035C, strain GPR1, stronger effect = lower value 0.317 | locus YDL040C, strain nat1, stronger effect = lower value 0.48 | locus YDL074C, strain BRE1, stronger effect = lower value 0.492 | locus YDL101C, strain DUN1, stronger effect = lower value 0.397 | locus YDL185W, strain tfp1, stronger effect = lower value 0.433 | locus YDL192W, strain arf1, stronger effect = lower value 0.462 | locus YDR001C, strain nth1, stronger effect = lower value 0.562 | locus YDR069C, strain doa4, stronger effect = lower value 0.61 | locus YDR101C, strain arx1, stronger effect = lower value 0.486 | locus YDR137W, strain rgp1, stronger effect = lower value 0.77 | locus YDR159W, strain sac3, stronger effect = lower value 0.75 | locus YDR162C, strain NBP2, stronger effect = lower value 0.316 | locus YDR297W, strain sur2, stronger effect = lower value 0.537 | locus YDR318W, strain mcm21, stronger effect = lower value 0.487 | locus YDR334W, strain swr1, stronger effect = lower value 0.578 | locus YDR335W, strain msn5, stronger effect = lower value 0.577 | locus YDR388W, stronger effect = lower value 0.435 | locus YDR392W, strain spt3, stronger effect = lower value 0.658 | locus YDR502C, strain sam2, stronger effect = lower value 0.534 | locus YEL003W, strain gim4, stronger effect = lower value 0.547 | locus YEL037C, strain rad23, stronger effect = lower value 0.565 | locus YEL061C, strain CIN8 (second series), stronger effect = lower value 0.569 | locus YEL061C, strain CIN8, stronger effect = lower value 0.347 | locus YER015W, strain faa2, stronger effect = lower value 0.574 | locus YER016W, strain bim1, stronger effect = lower value 0.494 | locus YER110C, stronger effect = lower value 0.586 | locus YER111C, strain swi4, stronger effect = lower value 0.744 | locus YER155C, strain BEM2 (second series), stronger effect = lower value 0.826 | locus YER155C, strain BEM2, stronger effect = lower value 0.411 | locus YER167W, strain BCK2, stronger effect = lower value 0.334 | locus YFR010W, strain ubp6, stronger effect = lower value 0.614 | locus YGL078C, strain dbp3, stronger effect = lower value 0.493 | locus YGL086W, strain mad1, stronger effect = lower value 0.406 | locus YGL167C, strain pmr1, stronger effect = lower value 0.59 | locus YGL173C, strain kem1, stronger effect = lower value 0.637 | locus YGL227W, strain vid30, stronger effect = lower value 0.561 | locus YGL240W, strain doc1, stronger effect = lower value 0.618 | locus YGL248W, strain PDE1, stronger effect = lower value 0.345 | locus YGL253W, strain hxk2, stronger effect = lower value 0.465 | locus YGR078C, strain PAC10, stronger effect = lower value 0.321 | locus YGR135W, strain pre9, stronger effect = lower value 0.509 | locus YGR229C, strain SMI1, stronger effect = lower value 0.363 | locus YGR252W, strain gcn5, stronger effect = lower value 1.33 [resistant] | locus YHR013C, strain ard1, stronger effect = lower value 0.747 | locus YHR027C, strain rpn1, stronger effect = lower value 0.525 | locus YHR079C, strain IRE1 (second series), stronger effect = lower value 0.476 | locus YHR079C, strain IRE1, stronger effect = lower value 1.26 [resistant] | locus YHR094C, strain hxt1, stronger effect = lower value 0.455 | locus YHR129C, strain ARP1, stronger effect = lower value 0.366 | locus YHR142W, strain chs7, stronger effect = lower value 0.638 | locus YHR200W, strain rpn10, stronger effect = lower value 0.459 | locus YIL066C, strain RNR3, stronger effect = lower value 0.346 | locus YIL073C, strain SPO22, stronger effect = lower value 0.67 | locus YIL125W, strain kgd1, stronger effect = lower value 0.505 | locus YIR030C, strain dcg1, stronger effect = lower value 0.493 | locus YJL092W, strain hpr5, stronger effect = lower value 0.548 | locus YJL095W, strain BCK1 (second series), stronger effect = lower value 0.525 | locus YJL115W, strain asf1, stronger effect = lower value 0.651 | locus YJL129C, strain trk1, stronger effect = lower value 0.795 | locus YJL134W, strain LCB3, stronger effect = lower value 0.349 | locus YJL154C, strain vps35, stronger effect = lower value 0.551 | locus YJL164C, strain tpk1, stronger effect = lower value 0.548 | locus YJL166W, strain qcr8, stronger effect = lower value 0.478 | locus YJL168C, strain set2, stronger effect = lower value 0.448 | locus YJL187C, strain SWE1 (second series), stronger effect = lower value 0.333 | locus YJL187C, strain SWE1, stronger effect = lower value 0.521
